Experimental findings from PubChem BioAssay (Tox21) are described below.

Unmarked numbers belong to inactive results. Active and inactive are the calls of the source. Calls follow the shape of the dose curve; as a rule, active = well fitted curve in the direction sought with a large enough effect in the repeat runs; inconclusive = weak or mixed curves; inactive = flat fitted curve, though single readings scatter.
% is scaled to controls: 0 for no effect and ±100 for the full control effect.

The assay is described as follows: qHTS assay to test for compound auto fluorescence at 535 nm (green) in HepG2 cell free culture (AID 720686). The settings on record: Cell-free medium, green autofluorescence 485/535 nm; series mostly up to 91.3 µM. From the text:
U.S. Tox21 Program National Center for Advancing Translational Sciences [NCATS] NIH Chemical Genomics Center [NCGC] U.S. Environmental Protection Agency [EPA] National Institutes of Environmental Health Sciences [NIEHS] National Toxicology Program [NTP] U.S. Food and Drug Administration [FDA] Tox21 Assay Overview: Compound auto fluorescence often interferes with screening of the compound library against various biological targets and signaling pathways. Some of these compounds may have fluorophoric properties. Such properties may interfere with the assay outputs resulting in false positives and/or negatives. To decrease such complications and ensure the compound activities are relevant in terms of biological response, the Tox21 10K compound library was screened for auto fluorescence. From the fluorophores used as reporter signals in our screening assays, the auto fluorescence equivalencies of compounds against three fluorophores have been evaluated: Triamterene, Fluorescein and Rose Bengal sodium for blue, green and red fluorescence, respectively. The fluorescence intensities were measured using Excitation/Emission wavelengths at 405/460nm, 485/535nm and 540/590nm for blue, green and red labels, respectively. This assay includes the green fluorescence data.
Tox21 Assay Protocol Summary: 5 uL of culture medium (MEM containing 10% FBS) per well was dispensed into black wall/clear bottom 1536-well plates using a Multidrop Combi Dispenser (ThermoFisher Scientific, Waltham, MA). After 23 nL compound or DMSO vehicle was transferred into assay plate by a pintool work station (Kalypsys, San Diego, CA), fluorescence intensities in the assay plates were measured by an Envision (PerkinElmer, Shelton, CT) plate reader using three labels for measuring blue, green and red fluorescence at […] 460, 535 and 590nm respectively.
On the technique in general: qHTS replaces the single test concentration by a dilution series.
Turning to `Cc1ccc(O)c(C(=O)c2ccccc2)c1`, the outcome was inactive.
For `CCOC(=O)COc1ccc2c(C)c(CCN(CC)CC)c(=O)oc2c1Cl`, the outcome was inactive.
Take `c1cc2ccc3ccc4ccc5cccc6c(c1)c2c3c4c56`: the fluorescence, % of fluorescein control is -0.0141% [at 3.72 µM].
Consider `CC(=O)Nc1ccc(OCCOCCOc2ccc(NC(C)=O)cc2)cc1`, for which the molecule was called inactive.
Take `CN(C)CCc1c[nH]c2ccc(CS(=O)(=O)N3CCCC3)cc12`: the call was inactive.
On the same count and under the same terms, for `O=C(O)COc1ccc2ccccc2c1` the value was “inactive”; for `C=COCCCCO`, “inactive”.
`Cc1ccc(N)nc1`: the result was inactive.
On the same count and under the same terms, for `CSC(=O)c1cccc2nnsc12` the value was “inactive”; for `CC(=O)c1c(C)cc(C(C)(C)C)cc1C`, “inactive”.
For the molecule `CCCCCCCCC1CO1` (stereo not given), the outcome was inactive.
With `C[C@]12C=CC(=O)C=C1[C@@H](F)C[C@@H]1[C@@H]2[C@@H](O)C[C@@]2(C)[C@H]1CC[C@]2(O)C(=O)CO`, the result was inactive.
Turning to `CCCCCC(CC)OC(=O)CCCOc1ccc(Cl)cc1Cl` (stereo not given), the outcome was inactive.
Same read-out and setting: under `CCCCc1ccc(Cl)cc1` stands “inactive”.
Turning to `O=C(O)Cc1c(Cl)ccc(Cl)c1Cl`, the molecule was classed as inactive.
`C/C(=N\O)c1ccc(OCC(=O)N2CCCCC2)cc1`: the call was inactive.
For `C/C=C(\C)C=O`, the result was inactive.
As to `N=C(N)N1CCc2ccccc2C1`, the molecule was classed as inactive.
Same read-out and setting: under `CC(C)(C)C(=O)CCc1ccc(Cl)cc1` stands “inactive”; under `CC(=O)OC/C=C(/C)CCC=C(C)C`, “inactive”.
On the same count and under the same terms, for `Cc1cc(C)c(N)c(Cl)c1` the value was “inactive”; for `CCCCC(CC)CCC(CC(C)C)OS(=O)(=O)O` (stereo not given), “inactive”; for `COC(=O)c1c(C)cc(O)c(C)c1O`, “inactive”.
For `CCC(=O)OCCOc1ccccc1`, the call was inactive.
On to `O=S(=O)(O)c1ccc(Cl)cc1`, for which the result was inactive.
Regarding `O=C(O)CCC(=O)Nc1ccc(S(=O)(=O)Nc2nccs2)cc1`, the fluorescence, % of fluorescein control was 0.022% [at 18.6 µM].
Turning to `CCO/C=C1\N=C(c2ccccc2)OC1=O`, the molecule was classed as inactive.
Turning to `CC(C)=CCC/C(C)=C\C#N`, the call was inactive.
For the molecule `Clc1cc(Cl)c(Cl)c(Cl)c1Cl`, the outcome was inactive.
On to `N=C(N)S(=O)O`, for which the outcome was inactive.
On the same count and under the same terms, under `CC[C@@]1(c2ccccc2)NC(=O)N(C)C1=O` stands “inactive”; under `C=CC(=O)CC`, “inactive”; under `CCO[Si](CC(C)C)(OCC)OCC`, “inactive”.
Turning to `O=C1Nc2ccccc2C1=O`, the result was inactive.
As to `CCCCCCCCCCCC(C)=O`, the result was inactive.
In the case of `CCCCS`, the call was inactive.
The same measure, in the same setting: under `CCN1CCN(C(=O)N[C@@H](C(=O)N[C@@H]2C(=O)N3[C@@H]2SC(C)(C)[C@H]3C(=O)O)c2ccccc2)C(=O)C1=O` stands “inactive”; under `CCCOc1ccc(C(=O)OCCN(CC)CC)cc1N`, “inactive”.
The same measure, in the same setting: under `CC(C)C[P+](C)(CC(C)C)CC(C)C` stands “inactive”; under `CCNC(=O)C(C)OC(=O)Nc1ccccc1` (stereo not given), “inactive”.
